# The campaign covered roughly 340,000 compounds. About 470 (0.14%) were called active. This is one part of a sample in which actives are shown more often than they occur. Unmarked numbers belong to inactive results.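 The calls were made as follows: active = mean activation of 30% or more, with every replicate also reaching 30%; inconclusive = mean activation of 30% or more but some replicate falls short; inactive = the rest.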
# Experiment: small molecules raising miR-122 sensor signal – cell-based, Huh7 psiCHECK-miR122, Renilla luciferase, single point, primary screen (AID 623901);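 also: 0% = median of neutral control wells and 100% = median of positive control wells; higher luciferase signal means stronger suppression of miR-122 activity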
# Conditions: 48 h, at 12.5 µM, active compounds read high
row,Compound,activation
1,Cc1ccc(NS(=O)(=O)c2cc3c(cc2C)NC(=O)CO3)cc1,-92.7%
2,CO[C@H]1CN(C)C(=O)c2ccc(NC(=O)C3CCC3)cc2OC[C@@H](C)NC[C@H]1C,2.77%
3,CCC(=O)N(C)C[C@H]1Oc2ncc(C#Cc3cccnc3)cc2C(=O)N([C@H](C)CO)C[C@H]1C,6.77%
4,COc1ccc(C#Cc2cnc3c(c2)C(=O)N([C@H](C)CO)C[C@H](C)[C@H](CN(C)S(=O)(=O)c2ccc(F)cc2)O3)cc1OC,8.05%
5,CC(C)C(=O)Nc1ccc2c(c1)C(=O)N(C)[C@@H]1CC[C@@H](CC(=O)NCCc3ccccc3)O[C@H]1CO2,56.7% (active)
6,O=C1c2ccccc2C2=Nc3ccccc3SC(c3ccccc3F)C12 (configuration not stated),-162%
7,Cc1ccc(S(=O)(=O)Nc2ccc3ncccc3c2)cc1,-146%
8,C[C@@H](O)C#Cc1ccc2c(c1)O[C@@H](CN(C)C)[C@@H](C)CN([C@@H](C)CO)S2(=O)=O,-3.26%
9,O=C(NCCCn1ccnc1)c1cc(-c2ccccc2)on1,-98.4%
10,C[C@@H]1CN([C@H](C)CO)C(=O)c2cccc(NS(=O)(=O)c3cn(C)cn3)c2O[C@H]1CN(C)CC1CC1,-0.457%
11,C[C@H](CO)N1C[C@H](C)[C@@H](CN(C)C(=O)C2CCOCC2)Oc2cc(-c3ccc(C(=O)N(C)C)cc3)ccc2S1(=O)=O,-12.2%
12,C[C@@H]1CN([C@H](C)CO)C(=O)c2cc(-c3cccc(F)c3)cnc2O[C@H]1CN(C)C(=O)Nc1ccccc1F,-3.89%
13,CSc1ccc(S(=O)(=O)NC2CCCCC2)cc1,-102%
14,COc1ccc(NS(=O)(=O)c2ccc(NC(=O)C(C)(C(F)(F)F)C(F)(F)F)cc2)nn1,35.7% (active)
15,C[C@@H]1CN([C@H](C)CO)S(=O)(=O)c2ccc(C#CC3(O)CCCC3)cc2O[C@@H]1CN(C)C(=O)c1cccnc1,44% (active)
16,COCC(=O)Nc1ccc2c(c1)OC[C@H](C)NC[C@@H](C)[C@H](OC)CN(C)C2=O,-4.6%
17,C[C@H](CO)N1C[C@H](C)[C@H](CN(C)S(=O)(=O)c2cccc(F)c2)Oc2ncc(/C=C/c3ccccc3)cc2C1=O,-2.26%
18,COCC#Cc1ccc2c(c1)O[C@H](CN(C)C(=O)C1CCOCC1)[C@@H](C)CN([C@@H](C)CO)S2(=O)=O,-2.66%
19,Cc1ccc(S(=O)(=O)NC2CCCCCC2)cc1,-106%
20,COc1cccc(S(=O)(=O)N(C)C[C@@H]2Oc3cc(C4=CCCCC4)ccc3S(=O)(=O)N([C@H](C)CO)C[C@H]2C)c1,36.2% (active)
21,CCC(=O)Nc1ccc2c(c1)C(=O)N(C)C[C@@H](OC)[C@@H](C)CN(Cc1ccccc1OC)[C@H](C)CO2,-2.97%
22,CO[C@H]1CN(C)C(=O)c2cc(NS(=O)(=O)c3ccccc3)ccc2OC[C@H](C)N(C)C[C@@H]1C,-1.29%
23,COc1ccc(/C=C/C(=O)Nc2ccc(C34CC5CC(CC(O)(C5)C3)C4)cc2)cc1OC,56.9% (active)

row,Compound,activation
1,CNC[C@@H]1Oc2cc(C#CC3CCCC3)ccc2S(=O)(=O)N([C@@H](C)CO)C[C@@H]1C,32.4% (active)
2,C[C@@H]1CN([C@@H](C)CO)S(=O)(=O)c2ccc(C#C[C@@H](C)O)cc2O[C@@H]1CN(C)C(=O)Cc1ccccn1,2.54%
3,COCC(=O)N(C)C[C@H]1Oc2cc(C#CC(C)C)ccc2S(=O)(=O)N([C@H](C)CO)C[C@@H]1C,-9.28%
4,C/C=C/c1ccc2c(c1)O[C@H](CN(C)C(=O)Cc1ccccn1)[C@H](C)CN([C@H](C)CO)S2(=O)=O,-4.41%
5,C/C=C/c1ccc2c(c1)O[C@H](CN(C)C(=O)Nc1ccc(OC)cc1)[C@@H](C)CN([C@H](C)CO)S2(=O)=O,-21.8%
6,COc1cccc2sc(N(CCCN(C)C)C(=O)C(c3ccccc3)c3ccccc3)nc12,74.2% (active)
7,COc1ccccc1-c1cnc2c(c1)C(=O)N([C@H](C)CO)C[C@@H](C)[C@@H](CN(C)CC1CCCC1)O2,5.29%
8,C[C@@H]1CN([C@@H](C)CO)S(=O)(=O)c2ccc(-c3cccc(C(=O)N(C)C)c3)cc2O[C@@H]1CN(C)C(=O)Nc1ccccc1,-16.6%
9,CS(=O)(=O)N(CC(=O)Nc1ccc(Cl)c(Cl)c1)C1CCCCC1,-174%
10,CC1CCCCC1NC(=O)/C(C#N)=C/C=C/c1ccccc1[N+](=O)[O-] (configuration not stated),-102%
11,COc1ccc(C#Cc2cnc3c(c2)C(=O)N([C@@H](C)CO)C[C@H](C)[C@@H](CN(C)CC2CCOCC2)O3)cc1,0.272%
12,CCOc1ccc(Br)cc1S(=O)(=O)Nc1cccc(S(=O)(=O)N(CC)CC)c1,-110%
13,C[C@H]1CN([C@@H](C)CO)S(=O)(=O)c2ccc(Br)cc2O[C@H]1CN(C)Cc1ccccn1,4.93%
14,CCC(=O)N1C[C@H](C)[C@H](OC)CN(C)C(=O)c2ccc(NS(C)(=O)=O)cc2OC[C@H]1C,0.433%
15,Cc1c(C)c(C)c(S(=O)(=O)NCCc2ccccn2)c(C)c1C,-107%
16,C[C@H](O)C#Cc1ccc2c(c1)O[C@@H](CN(C)Cc1cncnc1)[C@H](C)CN([C@H](C)CO)S2(=O)=O,0.702%
17,CO[C@H]1CN(C)C(=O)c2ccc(NC(=O)Nc3ccc(F)cc3)cc2OC[C@@H](C)NC[C@H]1C,-0.877%
18,CC(C)NC(=O)N(C)C[C@@H]1Oc2ncc(C3=CCCCC3)cc2C(=O)N([C@H](C)CO)C[C@@H]1C,5.61%
19,C[C@@H]1CN([C@H](C)CO)C(=O)c2cc(C#CC3(O)CCCC3)cnc2O[C@H]1CN(C)Cc1ccncc1,-9.22%
20,C[C@@H]1CN([C@@H](C)CO)C(=O)c2cc(/C=C/c3ccccc3)cnc2O[C@H]1CN(C)C(=O)C1CCC1,2.31%
21,COc1ccc(C(C#N)Nc2ccc(C)cc2)cc1 (configuration not stated),49.7% (active)
22,COc1ccc(CNS(=O)(=O)c2cc(-c3cc(C)no3)ccc2C(C)C)cc1,-200%
23,CNC(=O)C[C@@H]1CC[C@H]2[C@H](COc3ccc(NC(=O)c4cccc(OC)c4)cc3C(=O)N2C)O1,50% (active)

row,Compound,activation
1,CCC(=O)N(C)C[C@@H]1Oc2ncc(C#CCC3CCCC3)cc2C(=O)N([C@@H](C)CO)C[C@H]1C,7.03%
2,CCC(=O)N1C[C@@H](C)[C@@H](OC)CN(C)C(=O)c2ccc(NC(=O)C3CCCCC3)cc2OC[C@@H]1C,0.432%
3,COCCn1c(SCC(=O)c2[nH]c(C)c(C(C)=O)c2C)nc2ccccc2c1=O,-272%
4,C[C@@H]1CN([C@H](C)CO)S(=O)(=O)c2ccc(C#CCN(C)C)cc2O[C@@H]1CN(C)C(=O)CN(C)C,5.44%
5,COc1ccc(NC(=O)Nc2ccc3c(c2)OC[C@@H](C)NC[C@@H](C)[C@H](OC)CN(C)C3=O)cc1,3.26%
6,C/C=C/c1ccc2c(c1)O[C@@H](CN(C)C(=O)Cc1ccccn1)[C@@H](C)CN([C@H](C)CO)S2(=O)=O,-0.361%
7,COc1ccc(CN(C)C[C@@H]2Oc3ccc(NS(=O)(=O)c4ccc(OC)cc4)cc3C(=O)N([C@H](C)CO)C[C@H]2C)cc1,-2.32%
8,CCOC(=O)c1c(S(=O)(=O)Nc2cccc(Cl)c2)c(C)n(C)c1C,-92%
9,COc1ccc(OC)c(-n2cc3c(=O)n(C)c(=O)n(C)c3c2)c1,-102%
10,C[C@@H]1CN([C@@H](C)CO)C(=O)c2cc(-c3ccc(F)cc3)cnc2O[C@@H]1CN(C)Cc1ccc(C(=O)O)cc1,1.12%
11,COc1ccc(C)cc1S(=O)(=O)NC1CCCCC1,-375%
12,Cc1cc(C(C)(C)C)cc(S(=O)(=O)Nc2ccc(C(=O)O)cc2)c1C,-165%
13,CCN1CCN(C(c2cccnc2)c2cc(Cl)c3cccnc3c2O)CC1 (configuration not stated),49.7% (active)
14,CCCC#Cc1cnc2c(c1)C(=O)N([C@H](C)CO)C[C@H](C)[C@@H](CN(C)Cc1ccccc1)O2,2.96%
15,CCC(=O)N(C)C[C@@H]1Oc2cc(C#Cc3cccnc3)ccc2S(=O)(=O)N([C@H](C)CO)C[C@@H]1C,-5.93%
16,C[C@H]1CN([C@@H](C)CO)C(=O)c2cc(/C=C/c3ccccc3)cnc2O[C@H]1CN(C)Cc1cccc(C(=O)O)c1,8.03%
17,COCC#Cc1cnc2c(c1)C(=O)N([C@@H](C)CO)C[C@H](C)[C@@H](CN(C)Cc1ccccc1)O2,-2.07%
18,CCc1ccc(-c2cc(C)no2)cc1S(=O)(=O)NCCc1ccc(S(N)(=O)=O)cc1,-124%
19,Cn1cnc([N+](=O)[O-])c1Sc1ccccc1,-217%
20,CCC(=O)Nc1ccc2c(c1)OC[C@H](C)N(C(=O)c1ccccc1F)C[C@@H](C)[C@H](OC)CN(C)C2=O,-3.57%
21,C[C@@H]1CN([C@@H](C)CO)S(=O)(=O)c2ccc(-c3ccncc3)cc2O[C@@H]1CN(C)C(=O)Nc1ccc(F)cc1,-17.3%

# Reference: PubChem BioAssay AID623901 (Broad Institute, 2012)
